Data reported in PubChem BioAssay (NCATS).
Results filed as inconclusive are left out. A call without a number means that no potency is given here. Activity calls are given as the source filed them. The call rests on the fitted dose curve; in most records, active means well fitted cell-killing curve with a large enough effect; inconclusive means small, poorly fitted or top-dose-only effect, or effect the other way; inactive means flat fitted curve, though single readings scatter.

These molecules were tested on Tov112D (assay: Primary qHTS to identify gynecologic anti-cancer compounds using libraries of approved drugs and bioactive compounds (AID 1345084; further: nearly all actives have a fitted effect of over 55% in size)). Conditions: Gynecologic cancer cell panel viability, ATPlite luminescence, 48 h; series mostly up to 57.5 µM.
Outline: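 ATP-based viability (ATPlite), 1,000 cells/well, 16 h pre-incubation, 48 h compound at 37 C, 5% CO2, 15 min RT before read.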
In the case of `CCn1nc(C2CCN(C(=O)CCO)CC2)nc1-c1cnc(N)c(-c2nnc(C(C)(C)C)o2)n1`, the Potency was “inactive”.
For `Oc1cccc(-c2c3nc(c(-c4cccc(O)c4)c4ccc([nH]4)c(-c4cccc(O)c4)c4nc(c(-c5cccc(O)c5)c5ccc2[nH]5)CC4)C=C3)c1`, the Potency was “inactive”.
In the case of `Cc1[nH]c(/C=C2\C(=O)Nc3ccc(F)cc32)c(C)c1C(=O)NCCN1CCCC1`, the Potency was “inactive”.
For `C=C1C(=O)O[C@@H]2C[C@@]3(C)C[C@@H](O)C[C@H](C)C3=C[C@H]12`, the Potency was “inactive”.
`COc1cc2c(cc1OC(C)C)[C@H](c1ccc(Cl)cc1)N(c1ccc(N(C)CC3CCC(N4CCN(C)C(=O)C4)CC3)cc1)C(=O)C2` (stereo not given in full) was tested, and the Potency was “inactive”.
